The text below walks through data of ChEMBL document CHEMBL4513216, “Probing the Open Global Health Chemical Diversity Library for Multistage-Active Starting Points for Next-Generation Antimalarials” (ACS Infect Dis, 2020).

Screen size: about 65,000 compounds; about 2,100 (3.2%) showed an effect of 50% or more. The median lay at about -52%. For the sample, strong results were picked, then their nearest neighbours and some compounds at random.

The test system of the experiment is Plasmodium falciparum. Nature of the experiment: Screen against P. falciparum Asexual Blood Stage (ABS), at 5uM. It is filed as functional, Dd2. The conditions noted are these: tested at 5 uM.
As to `O=C1CC[C@H]2[C@H](CCN2S(=O)(=O)C2CC2)N1CCN1CCCC1`, the INHIBITION is on record as -109%.

For the compound `COCCN1C[C@@H]2CN(c3ncc(F)cn3)C[C@@H]2C1=O`, the INHIBITION came to -65.7%.

Regarding `Cc1nn(CCO)c(C)c1CNC1CCCCc2ccccc21` (stereo not given), the INHIBITION is -4.05%.

For `Cc1cccc(Nc2cc(C3CCCN(CC(N)=O)C3)ccn2)n1` (stereo not given), the INHIBITION is given as -10.4%.

On to `O=c1oc2ccccc2n1CCCN1CCCC1c1ccc(O)cc1` (stereo not given), for which the INHIBITION is given as 54.1%.

Regarding `O=C(N1CCCC1)N1CCC[C@]2(C[C@@H](Oc3ncccc3F)CO2)C1`, the INHIBITION is -39%.

On to `CCc1c(C)nc2cc(C3CCN(Cc4ccc(F)cc4)C3)nn2c1O` (stereo not given), for which the INHIBITION is 14.3%.

With `O=C(c1cccs1)N1CCCC2(COCCN(c3cccnc3)C2)C1` (stereo not given), the INHIBITION is 4.74%.

Turning to `CCC[C@H]1CN(Cc2cc(C#N)n(C)c2C)C[C@@H]1N(C)C`, the INHIBITION was determined as 20.2%.

`CN(Cc1n[nH]c2c1CCCC2)c1nc2c(c(=O)[nH]1)CCNCC2`: the INHIBITION amounted to 65.3%.

As to `O=C1CC(NCc2ncc[nH]2)CN1CCc1cccc(Cl)c1` (stereo not given), the INHIBITION is on record as -17.4%.

As for `Cc1csc(CNCC(C)c2nc3ccccc3o2)n1` (stereo not given), the INHIBITION is -27.8%.

In the case of `CC(C)(CN1CCC(Cc2ccc(C(=O)O)cc2)C1)N1CCOCC1` (stereo not given), the INHIBITION was -29.2%.

Take `Cc1ccc(N[C@@H]2CN(Cc3cc(C)on3)C[C@@H]3CCCO[C@@H]32)nn1`: the INHIBITION turned out to be -84.9%.

Turning to `O=C(NCC1(O)CCOCC1)c1ccc(F)cc1`, the INHIBITION was -171%.

Turning to `COC(=O)c1cccnc1N1CCC(Oc2cccc(F)c2)CC1`, the INHIBITION is -23.9%.

Regarding `Cc1ccoc1CNCc1nnc2n1CC(C(F)(F)F)CC2` (stereo not given), the INHIBITION is on record as -13.5%.

Regarding `Cn1cccc1C(=O)N1CCn2cc(CN3CCCC3)nc2C1`, the INHIBITION is listed as -26.2%.

As to `c1ccc(OCC2CC2)c(CNC2CCc3ncnn3C2)c1` (stereo not given), the INHIBITION was 51.2%.

Take `CSC1=Nc2c(cnn2-c2ccccc2)C2=NCCCN12`: the INHIBITION is 9.95%.

Turning to `CC(=O)Nc1ccc(-n2cncn2)c(F)c1`, the INHIBITION turned out to be 47.2%.

Consider `CCSC1=Nc2c(cnn2-c2ccc(Cl)cc2)C2=NCCCN12`, for which the INHIBITION came out at 67.3%.

With `O=C(Nc1ccncc1)NC1CCN(c2ccccc2OC(F)F)C1` (stereo not given), the INHIBITION is 64.4%.

Regarding `O=C(OCC1CCN(c2ccccc2)C1)c1cscn1` (stereo not given), the INHIBITION is on record as 0.13%.

Regarding `CN1CCN(c2ccccc2NC(=O)c2ccco2)CC1`, the INHIBITION was 32.7%.

In the case of `O=C(NC1CCN(CC2CCCC2)C1)N1CCC(OCC2CC2)CC1` (stereo not given), the INHIBITION is recorded as 64.5%.

On to `CC(=O)N1[C@H](CN(C)C)C[C@@H]2CN(C(=O)c3occc3C)CC[C@@H]21`, for which the INHIBITION worked out at 55.3%.

In the case of `CNc1cncc(C2CCN(C(=O)c3coc(C)n3)CC2)n1`, the INHIBITION is -43%.

Take `NCCc1nc(N(Cc2cncs2)C2CC2)c2ccccc2n1`: the INHIBITION is -30.2%.

With `CCn1cc(CNc2ccc3nccnc3c2)cn1`, the INHIBITION is -14.1%.

On to `O=C(CC1CC1)N1C[C@H]2CN(CC3CC3)C(=O)[C@H]2C1`, for which the INHIBITION is reported as -64.7%.

As for `COc1cccc(CNC2CCCOc3cc(C)ccc32)n1` (stereo not given), the INHIBITION was 68.4%.

As for `COc1ccc(CN(C)C(=O)CN2CC(n3cccn3)C2)cc1F`, the INHIBITION turned out to be 26.7%.

As to `C1CC(c2noc(C3CC3)n2)N(Cc2nnc(C3CC3)o2)C1` (stereo not given), the INHIBITION is -1.02%.

Consider `COc1ncccc1C(=O)N1CC[C@H]2C[C@H](c3ccncn3)O[C@@H]2C1`, for which the INHIBITION worked out at -27.7%.

As for `CN1CCCC1CNC(=O)CCCOCc1ccccc1` (stereo not given), the INHIBITION is listed as -46.6%.

As to `Cc1cc(CCC(=O)NCc2ncc[nH]2)ccc1Br`, the INHIBITION is -116%.

For `CC(C)N1CCC(C(=O)N2CCCN(c3ccccc3)CC2)CC1`, the INHIBITION is -38.1%.

On to `COc1ncc(NCc2ccc(Cl)c(Cl)c2)cc1C(N)=O`, for which the INHIBITION is -14%.

Regarding `Cc1cnc(C(=O)N(CCN(C)C)Cc2ccc(Cl)cc2)cn1`, the INHIBITION was -35.7%.

Regarding `CS(=O)(=O)N1CC2(CCN(CC3CCCCC3)C2)Cc2ccccc21` (stereo not given), the INHIBITION is reported as -36.9%.

With `CCn1cnnc1CNC(=O)N1CCN(c2ccccc2Cl)CC1`, the INHIBITION was -79.9%.

Consider `CC(C)CCC(=O)NC(C)c1nnc2n1CCCCC2` (stereo not given), for which the INHIBITION was -147%.

As for `CN(CC1CC1)c1ccc2ccc(C(=O)NCCc3ccccc3)cn12`, the INHIBITION is reported as -46.3%.

As for `c1cc(NCc2ccncc2)nc(C2CCCNC2)c1` (stereo not given), the INHIBITION is on record as -2.22%.

In the case of `OC1(CN2CCCCC2)CCN(c2cccc(C(F)(F)F)n2)C1` (stereo not given), the INHIBITION amounted to 60.4%.

On to `c1ccc(OCc2ccncc2)c(CNC2CCc3ncnn3C2)c1` (stereo not given), for which the INHIBITION is -32.4%.

As to `O=C1CC2(CCCNC2)C(=O)N1Cc1ccc(F)cc1` (stereo not given), the INHIBITION is listed as -26%.

Take `CCC(=O)N1CCC2(CC1)COc1ccccc1S(=O)(=O)N(C)C2`: the INHIBITION is on record as -29.3%.

For the compound `Cc1nc(NC(C)C)nc2c1CN(Cc1nccn1C)CC2`, the INHIBITION is reported as -27.4%.
